PubChem BioAssay AID488890 (Southern Research Specialized Biocontainment Screening …, 2010)
Among all 320,000 compounds or so, about 1,300 (0.41%) were called active. Roughly 3% stayed inconclusive and do not appear here. How the calls were made is not given here. A selection follows. Results with a measured potency or affinity are listed apart.

experiment: growth inhibition of non-replicating M. tuberculosis (AID 488890); settings: Mycobacterium tuberculosis non-replicating, at 25 µM, stronger effect = higher value;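 further: plate controls were DMSO cells for no effect and high antibiotic wells for full effect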

SMILES	inhibition
COc1ccccc1CN(C)C(=O)COC(=O)c1ccc(Cl)nc1	73.1%
COCCn1nnnc1CN1CCN(C(=O)c2ccco2)CC1	-9.84%
CC(NC(=O)c1cccs1)C(S)c1ccccc1 (stereo not drawn)	13.2%
CN(CC(=O)Nc1ccccc1Br)C(=O)CCc1ccccc1	6.37%
COC(=O)c1ccc(N2C(=O)CC(N(C)CCc3ccc(OC)c(OC)c3)C2=O)cc1 (stereo not drawn)	-11.7%
O=C(Nc1ncnc2c1CCC2)C12CC3CC(CC(C3)C1)C2	-0.8%
CC(C)(C)c1ccc(NNC(=O)C2CCC2)cc1	23.3%
O=C(Nc1cccc(NC(=O)c2cccs2)c1)c1ccc(Br)o1	40.6%
COc1cc(NC(=O)c2ccc([N+](=O)[O-])o2)ccc1NC(=O)c1cccs1	44%
COc1ccc(C(=O)C2CCCN(C(=O)c3cccc(Cl)c3F)C2)cc1OC (stereo not drawn)	8.33%
Cc1cccnc1NC(=O)c1ccc2c(c1)NC(=O)C(C)S2 (stereo not drawn)	-14.1%
Cc1ccc(SCC(=O)Nc2cc(S(=O)(=O)N3CCCCC3)ccc2C)cc1	29.3%
O=C(Cn1nc(-c2ccccc2F)ccc1=O)Nc1ccc(S(=O)(=O)N2CCCCCC2)cc1	30.3%
O=C(NN=C1CCCC1)c1ccc(Cl)cc1	-5.56%
O=C1CCC/C(=N\NC(=O)COc2ccc(Cl)cc2)C1	2.35%
O=C1OC(/C(=C\Nc2ccccc2)[N+](=O)[O-])c2ccccc21 (stereo not drawn)	-1.48%
O=C1OC(/C(=C\Nc2ccc(F)cc2F)[N+](=O)[O-])c2ccccc21 (stereo not drawn)	-5.17%
CC(C)(C)c1cc(NCCCn2ccnc2)n2ncc(-c3ccccc3)c2n1	73.1%
CC(C)(C)c1cc(NCCCn2ccnc2)n2ncc(-c3ccc(Cl)cc3)c2n1	67.9%
CCOC(=O)c1ccc(N2CN(CC)CNC2=S)cc1	51.5%
OC(CCc1cccc(Cl)c1)c1cccs1 (stereo not drawn)	75.1%
CCO[C@H]1OC(C(=O)N2CCN(Cc3ccc4c(c3)OCO4)CC2)=C[C@@H](C)[C@@H]1CCCO	-18%
COc1ccccc1CCNC(=O)c1ccoc1C	3.23%
COc1ccccc1OCCNC(=O)c1ccc(C)o1	-13.1%
CCOC(=O)c1cc(C(=O)NC(C)c2ccccc2)c(=O)[nH]c1C (stereo not drawn)	-20.4%

SMILES	inhibition
CC(C)NC(=O)COC(=O)c1cc(Br)ccc1Cl	75.9%
CNC(=O)COC(=O)c1cc(F)c(F)cc1Cl	19.5%
COC(=O)CNC(=O)COC(=O)c1cc(F)c(F)cc1Cl	42.5%
CC(C)(C)NC(=O)COC(=O)c1cc(Br)ccc1Cl	63.1%
Cc1ccc(C)c(NC(=O)C2CC3CCC2C3)c1 (stereo not drawn)	15.3%
CC(C)(C)OC(=O)C[C@@H]1C/C=C\C[C@@H](CC(=O)N(CCO)Cc2ccccc2)C(=O)N[C@H](Cc2c[nH]c3ccccc23)COC1=O	67%
Cc1ccc(SCC(=O)OCC(=O)N2CCN(C(=O)c3ccco3)CC2)c(C)c1	15.3%
Cc1ccc(/C=C/C(=O)N2CCCC(C(N)=O)C2)o1 (stereo not drawn)	4.1%
O=C(c1ccc2c(c1)N(Cc1ccccc1F)C(=O)c1ccccc1S2)N1CCOCC1	33.2%
Cc1ccccc1OCc1n[nH]c(=S)n1-c1ccccc1	-9.9%
O=C(COC(=O)c1ccccc1NCCO)NCC1CCCCC1	23.3%
CCOc1ccc2nc(NC(=O)Nc3ccccc3)sc2c1	-2.52%
CCOc1ccc2nc(NC(=O)c3ccoc3C)sc2c1	54.7%
CCOc1ccc2nc(NC(=O)c3cccnc3)sc2c1	8.67%
CCOc1ccc2nc(NC(=O)c3ccc(C)o3)sc2c1	27.5%
COc1ccc(/C=C/C(=O)Oc2cccc(/C=N/NC(=O)Cc3ccc(Br)cc3)c2)cc1	23.8%
CC(NS(=O)(=O)c1ccc2c(c1)CC(C)N2C(=O)C1CC1)c1ccccc1 (stereo not drawn)	12.7%
CCCc1cc(=O)[nH]c(SCC(=O)Nc2cc(S(=O)(=O)N3CCOCC3)ccc2N(CC)CC)n1	18.9%
CCCCn1c(N)c(N(CCOC)C(=O)COc2ccc(C(C)=O)cc2)c(=O)[nH]c1=O	-6.71%
O=C(N/N=C/c1ccc(F)cc1)c1ccncc1	53.7%
O=C(N/N=C\c1ccc[nH]1)c1cncc(Br)c1	4.75%
O=C(N/N=C/c1cc2c(cc1Cl)OCO2)c1cccc(Br)c1	-12.4%
O=C(N/N=C/c1coc2ccccc2c1=O)c1ccncc1	76.8%
O=C(N/N=C/c1ccc[nH]1)c1ccc([N+](=O)[O-])cc1	-12.7%
O=C(N/N=C/c1ccc[nH]1)c1ccc(O)cc1	46.7%

SMILES	inhibition
O=C(N/N=C/c1cc2c(cc1Cl)OCO2)c1ccc2c(c1)OCCO2	-6.98%
COc1ccc(C(=O)N/N=C\c2coc3ccccc3c2=O)cc1	50.1%
CCOc1cc(C(=O)NCc2ccc(-c3nc4ccccc4o3)cc2)cc(OCC)c1OCC	5.09%
O=C(Cc1ccc(Cl)cc1)N/N=C/c1ccccc1	16.8%
Cc1ccc(/C=N\Nc2cn[nH]c(=O)c2Cl)cc1	-3.74%
CCc1ccccc1Nc1nc2ccccc2n1C	43.6%
CC(C)CNS(=O)(=O)c1ccc(S(=O)(=O)N2CCN(CCC#N)CC2)cc1	6.46%
O=C(N/N=C/c1ccc2c(c1)OCO2)c1ccc2c(c1)OCO2	23.3%
COc1cccc(/C=N/NC(=O)CNC(=O)c2ccc3c(c2)OCCO3)c1O	-7.52%
O=C(N/N=C/c1ccccc1)c1ccc2c(c1)OCO2	51.5%
COc1cc(/C=N/NC(=O)c2ccoc2C)cc(OC)c1O	-10%
CCOc1cc(/C=N/NC(=O)c2ccc3c(c2)OCCO3)cc(Br)c1O	11.1%
COc1cccc(/C=N/NC(=O)N/N=C/c2cccc(OC)c2O)c1O	-1.08%
CCN(CC(=O)Nc1sc2c(c1C#N)CCC(C)C2)Cc1nc2ccccc2c(=O)[nH]1 (stereo not drawn)	5.89%
NC(=O)C1CCCN1 (stereo not drawn)	3.98%
CC1(C)CC(=O)c2cnc(NCC3CCCO3)nc2C1 (stereo not drawn)	-8.53%
COC(=O)CSc1nnc2c3c4c(sc3nc(-n3nc(C)cc3C)n12)COC(C)(C)C4	0.76%
O=C1c2ccccc2C(=O)N1CCC#Cc1ccc2cc(CCCO)oc(=O)c2c1	12.8%
O=C(c1ccc(COc2ccccc2Cl)o1)N1CCCC1	-8.31%
O=C(Nc1ccccn1)c1ccc(COc2ccccc2Cl)o1	72.4%
CCOc1ccc(OCc2ccc(C(=O)O)o2)cc1	18.9%
CCc1ccc(OCc2ccc(C(=O)NCc3ccccn3)o2)cc1	64.5%
N/C(=N\N=C\c1cccs1)SC1CC(=O)N(c2ccc(Br)cc2)C1=O (stereo not drawn)	7.06%
